These results are taken from PubChem BioAssay AID488890 (Southern Research Specialized Biocontainment Screening …, 2010).

Hit rate of the full screen: of about 320,000 compounds, about 1,300 (0.41%) were called active. Inconclusive results (about 3%) are left out. How the calls were made is not given here. Not all results are given here. Measured potencies and affinities stand elsewhere.

This assay in a line: growth inhibition of non-replicating M. tuberculosis (AID 488890).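 Further: plate controls were DMSO cells for no effect and high antibiotic wells for full effect.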 To be noted: Mycobacterium tuberculosis non-replicating, at 25 µM, stronger effect = higher value.
One may read the inhibition as the change of the read-out against control, counted positive when it falls. As to `N#CCO/N=C(\c1ccccc1)c1ccncc1`, the inhibition worked out at 0.55%. To `O=c1oc2ccccc2c(Nc2ccc(O)cc2)c1[N+](=O)[O-]` belongs 35.3%; to `O=c1oc2ccccc2c(Nc2cccc3ccccc23)c1[N+](=O)[O-]`, 21.2%. To `COc1ccc(S(=O)(=O)N2CCN(C)CC2)cc1C` belongs 0.44%. To `N#Cc1ccsc1NC(=O)C1CC(=O)N(Cc2ccccc2)C1` (configuration not stated) belongs 50.7%; to `Cc1nn(CC(=O)N2CCc3ccccc3C2)c(C)c1Cl`, 10.6%; to `CCOC(=O)c1c(NC(=O)CN2CCOCC2)sc(C(=O)NC)c1C`, -15.7%. On to `CCOC(=O)c1c(NC(=O)CCN2CCOCC2)sc(C)c1-c1ccccc1`, for which the inhibition was 55.4%. Next, `O=C(Nc1ncc2c(n1)-c1ccccc1OC2)c1ccc(Cl)cc1`: 75.5%. To `O=C(Nc1ncc2c(n1)-c1ccccc1OC2)c1ccccc1Cl` belongs 13.6%; to `COc1ccc(C(CNC(=O)c2cccc(S(=O)(=O)NCc3ccccc3)c2)N(C)C)cc1` (configuration not stated), -0.497%; to `O=C(NCc1ccc2c(c1)OCO2)c1ccc(Br)s1`, 70.4%.

Consider `O=C(NCc1ccc2c(c1)OCO2)c1c(Cl)cccc1Cl`, for which the inhibition is 3.82%. Next, `CC(C)(C)OC(=O)[C@H](Cc1ccccc1)NC(=O)c1nc[nH]c1C(=O)N1CCNCC1`: 9.16%; `Cc1ccc(NC(=O)C2(c3ccc([N+](=O)[O-])cc3)CCCC2)cc1`: 56.9%; `CCOC(=O)C1CCN(c2c(-c3ccccc3)c3cc(Cl)ccc3[nH]c2=O)CC1`: -6.2%. To `CN(Cc1ccccc1)C(=O)c1[nH]cnc1C(=O)N[C@@H](Cc1ccccc1)C(=O)OC(C)(C)C` belongs 57.5%; to `CSc1ccccc1NC(=O)c1cc(CC(C)C)on1`, 77.5%. To `COc1ccc(NC(=O)c2cc(CC(C)C)on2)cc1OC` belongs 27.3%. In the case of `CC(C)Cc1cc(C(=O)Nc2cc(Cl)ccc2Cl)no1`, the inhibition turned out to be 75.3%. To `CC(C)Cc1cc(C(=O)Nc2ccc3c(c2)OCO3)no1` belongs 79%.

With `COc1ccc(NC(=O)c2ccc(NC(=O)c3cccs3)cc2)cc1`, the inhibition amounted to 17.2%. To `Cc1ccc(S(=O)(=O)N(C)/N=C2/C(=O)N(CC(=O)O)c3ccccc32)cc1` belongs -9.17%; to `CC/C(=N\NC(=O)Nc1ccccc1)c1c(O)n(Cc2ccccc2)c(=O)[nH]c1=O`, 0.07%; to `O=C(/C=C/c1ccc(Br)cc1)Nc1ccc(S(=O)(=O)Nc2ncccn2)cc1`, 21.5%. Next, `CCOc1ccccc1NC(=O)CCS(=O)(=O)c1cccs1`: 1.98%; `C/C(=N\NC(=O)c1ccccn1)c1ccc(Cl)cc1`: 65.9%; `C/C(=N/NC(=O)c1ccncc1)c1c[nH]c2ccccc12`: 52.8%.

With `C/C(=N\NC(=O)c1cccc(Br)c1)c1ccc(Br)cc1`, the inhibition was 5.12%.

On to `CCC(CC)=NNC(=O)c1ccccc1OCc1ccc(F)cc1`, for which the inhibition came to 1.96%. Next, `O=C(NCc1ccccn1)c1ccccc1OCc1ccc(F)cc1`: -9.24%. To `C/C(=N\NC(=O)c1cccc(Br)c1)c1cccnc1` belongs -8.7%; to `C/C(=N/NC(=O)c1ccccn1)c1ccc(O)cc1`, 65.9%.

With `C/C(=N/NC(=O)c1ccccn1)c1c[nH]c2ccccc12`, the inhibition came out at 53%.

Regarding `CC(=O)NC(c1ccc(C(C)C)cc1)c1c(O)ccc2ccccc12` (configuration not stated), the inhibition is -3.1%. Next, `Cc1cc(C)c(S(=O)(=O)N2CCCC(C(=O)N3CCCC3)C2)c(C)c1` (configuration not stated): -5.37%; `CCn1c(=O)n(CC)c2cc(NS(=O)(=O)c3ccccc3)ccc21`: 5.29%. Regarding `COC(=O)c1c(-c2cccnc2)csc1NC(=O)c1cc(C)on1`, the inhibition was 39.4%. To `CC(C)c1ccc(NC2CCCN(C(=O)CCc3cnn(C)c3)C2)cc1` (configuration not stated) belongs -5.85%; to `CC(=O)c1sc(NC(=O)CN2C(=O)CCC2=O)nc1C`, -3.51%; to `O=c1cc([O-])[n+]2c3n1CCCN3CCC2`, -14.7%. To `COc1ccc(C(=O)N/N=C(\C)CC(=O)Nc2ccccn2)cc1OC` belongs -1.08%. To `COc1cc(C(=O)N/N=C(\C)c2ccccn2)cc(OC)c1OC` belongs 36.9%; to `CCn1c(SCC(=O)Nc2cc(Cl)ccc2OC)nnc1C1CC1`, 1.4%; to `COc1ccc(NC(=O)COc2nc(N(C)C)nc(N(C)C)n2)cc1`, -4.63%. In the case of `COc1ccc(CCC(=O)NC2CCCN(Cc3ccc(Cl)cc3)C2)cc1OC` (configuration not stated), the inhibition amounted to 7.24%.

Consider `OCC[C@@H]1C[C@@H](O)[C@H](O)[C@@]2(OCCc3ccccc32)O1`, for which the inhibition was -1.04%. To `COc1cc(OC)cc(C(=O)NNC(=O)C2CCCC2)c1` belongs -10.6%. To `CC(=O)N1CCc2c(sc(NC(=O)C3CC3)c2-c2nc3ccccc3s2)C1` belongs 12.5%. As to `CC(C)N1CCc2c(sc(NC(=O)c3nc4ccccc4s3)c2C(N)=O)C1`, the inhibition is 77.9%. Next, `Cc1cccc(N(CC(=O)NC(C)(C)C)C(=O)CS(=O)CC(=O)Nc2ccc(F)cc2)c1` (configuration not stated): -8.34%; `COc1ccc(-c2nnc(SCc3ccc(C(=O)O)cc3)n2N)cc1`: -5.97%; `Cc1nnc(NC(=O)CCS(=O)(=O)Cc2ccccc2)s1`: 57.7%. Next, `COCCSc1nnc(NC(=O)CS(=O)(=O)c2ccccc2)s1`: 2.87%. Next, `O=C(CS(=O)(=O)c1ccccc1)Nc1ncc([N+](=O)[O-])s1`: -8.38%; `O=C(CCS(=O)(=O)Cc1ccccc1)Nc1nncs1`: 60.5%. On to `O=C(Cc1csc(Nc2nc(=S)[nH]c3ccccc23)n1)N1CCN(c2cccc(C(F)(F)F)c2)CC1`, for which the inhibition is -8.89%. To `CC(=O)N(Cc1ccccc1)Cc1nc2sc(C)c(C)c2c(=O)[nH]1` belongs 5.06%; to `O=C(CN1C(=O)CSc2ccc(S(=O)(=O)N3CCOCC3)cc21)NCCCN1CCCCC1`, -5.81%; to `Cc1ccc(S(=O)(=O)CC(=O)Nc2ccc(Cl)cn2)cc1`, 53.5%.

`COc1ccc([N+](=O)[O-])cc1/C=N/NC(=O)CNC(=O)c1cccc(F)c1`: the inhibition stood at 23.1%. As to `CC(C)CCOCc1nc2sc3c(c2c(=O)[nH]1)CCC(C)C3` (configuration not stated), the inhibition turned out to be 27.8%. To `CSc1nc2sc3c(c2c(=O)[nH]1)CCC(C)C3` (configuration not stated) belongs -4.35%; to `O=C(CCCc1c[nH]c2ccccc12)NCc1ccc2c(c1)OCO2`, 7.12%. Next, `O=C(Cc1c[nH]c2ccccc12)NCc1ccc(Cl)cc1`: 12.5%.

Take `O=C(CCc1c[nH]c2ccccc12)NCc1ccc2c(c1)OCO2`: the inhibition is 6.21%. In the case of `NC(=O)CCc1c[nH]c2ccccc12`, the inhibition is -20.3%. To `CC(=O)N[C@@H](Cc1c[nH]c2ccccc12)C(=O)OCc1ccc(C#N)cc1` belongs 5.82%; to `O=C(CCc1c[nH]c2ccccc12)NCCc1ccc(Cl)cc1`, -0.44%; to `CCOC(=O)CNC(=O)CSc1ncnc2c1nnn2-c1ccc(F)cc1`, 71.2%. Regarding `COc1ccc(-c2sccc2C(C)C(=O)O)cc1` (configuration not stated), the inhibition came to 1.98%. With `CCOc1ccc(S(=O)(=O)NCCC(=O)N2CCN(c3ccccc3O)CC2)cc1`, the inhibition is 0.02%.

In the case of `Cc1cc(C)nc(NS(=O)(=O)c2ccc(NC(=O)c3ccc(S(=O)(=O)N4CCOCC4)cc3)cc2)n1`, the inhibition amounted to 14.6%.

Take `CCOCC(=O)Nc1nnc(COC)s1`: the inhibition is 9.42%. Turning to `CC(=O)c1ccc(N2CCN(S(=O)(=O)c3cc4[nH]c(=O)c(=O)[nH]c4cc3C)CC2)cc1`, the inhibition was -6.88%. To `CC(C)(C)c1nnc(N/N=C/c2ccc(Br)cc2)n(N)c1=O` belongs 12%; to `Cc1nnc(N/N=C/c2cc([N+](=O)[O-])c(N3CCC(C)CC3)cc2N2CCC(C)CC2)n1N`, 37.3%. To `COc1ccc(/C=N/Nc2nnc(C)n2N)cc1OC` belongs -3.85%; to `CCOc1cc(/C=N/Nc2nnc(C)n2N)ccc1O`, 2.89%.

`NC(=S)N/N=C/c1ccc(-c2ccc([N+](=O)[O-])cc2)o1`: the inhibition came to 63.3%.

As for `Cc1nnc(N/N=C/c2c(Cl)cccc2Cl)n1N`, the inhibition was 18.3%. To `NC(=O)N/N=C/c1ccc(-c2ccc([N+](=O)[O-])cc2)o1` belongs 45.3%; to `CC1CCN(c2ccc(/C=N/n3nnnc3N)cc2[N+](=O)[O-])CC1`, 6.33%; to `COc1ccc(N(CC(=O)NCCc2ccccc2)C(=O)CCC(=O)Nc2ccccn2)cc1`, -3.83%.

With `CC(C)N(CCNC(=O)c1ccc(CS(=O)(=O)c2c(Cl)cccc2Cl)o1)Cc1ccccc1`, the inhibition was 15.8%. Next, `Cc1ccc(S(=O)(=O)N2CCOCC2)cc1C(=O)OCC(=O)N(Cc1ccccc1)C(C)C`: 0.48%; `O=C(CNC(=O)c1cccs1)NCC(=O)OCc1ccc(Cl)cc1`: 15.7%.

Take `CCN(CC)S(=O)(=O)c1ccc(N2CCOCC2)c(NS(=O)(=O)c2ccc(OC)cc2)c1`: the inhibition was -8.38%. Next, `CCc1nc(NC(C)C)c2oc3ccccc3c2n1`: 8.44%; `Cc1nnc(N/N=C\c2ccc(-c3ccccc3[N+](=O)[O-])o2)n1N`: 63.6%. On to `Cc1nnc(N/N=C\c2ccc(-c3cccc(C(=O)O)c3)o2)n1N`, for which the inhibition was determined as 12.4%. Next, `CCOc1cc2c(cc1OCC)C(c1ccc(F)cc1)NCC2` (configuration not stated): 19.2%; `CC(CNC(=O)c1ccc(OC2CCN(Cc3ccccn3)CC2)cc1)Oc1cccnc1` (configuration not stated): 0.447%. To `COc1ccc(CNC(=O)CCCc2ccccc2)cc1` belongs 1.45%; to `COc1ccc(CCNC(=O)CCCc2ccccc2)cc1OC`, 26.3%. Next, `CN(CC(=O)Nc1ccc(F)c(F)c1)S(=O)(=O)c1cccc2cccnc12`: 0.37%; `O=C(OCc1c(Cl)cccc1Cl)c1cccnc1Cl`: 33.3%. In the case of `O=C(OCc1c(Cl)cccc1Cl)c1cnccn1`, the inhibition turned out to be 17.6%.

For `O=C(COC(=O)c1ccccn1)Nc1ccccc1Cl`, the inhibition came to 3.22%.

As for `O=C(OCc1ccc(Cl)c(Cl)c1)c1cnccn1`, the inhibition is 4.21%.

Turning to `COC(=O)c1ccc(OC(=O)c2ccccn2)cc1`, the inhibition worked out at 42%.

Regarding `O=C(COC(=O)c1ccccn1)Nc1c(Cl)cccc1Cl`, the inhibition is 8.09%. To `COC(=O)c1ccc(COC(=O)c2cnccn2)cc1` belongs 55.1%; to `N#Cc1ccc(COC(=O)c2ccccn2)cc1`, 55.2%; to `O=C(c1cccs1)N1CCN(C2CCCCC2)CC1`, 14.6%. `O=C(CSc1nnc(CNC(=O)c2ccccc2F)o1)NCC1CCCO1` (configuration not stated): the inhibition was 4.55%. With `Cc1cc(C)c(C)c(C(=O)COC(=O)CNC(=O)CNC(=O)c2ccco2)c1C`, the inhibition was 6.12%.

As to `CN(C)/C=N/c1cc(=O)[nH]c(=O)n1CC1CC1`, the inhibition is -0.07%. To `O=C(Oc1c(Cl)cc(Cl)c2cccnc12)N1CCCCC1` belongs 22.4%; to `O=C(COc1ccc2ccccc2c1Br)N1CCCCC1`, 76.2%; to `O=C(Oc1c(Br)cc(Br)c2cccnc12)N1CCCCC1`, 43.3%. Next, `CN1CCN(C(=O)COc2ccc3ccccc3c2Br)CC1`: 37.4%.
